The supplement of paper PMC11732987, “Enantioselective OTUD7B fragment discovery through chemoproteomics screening and high-throughput optimisation” (Communications Chemistry, 2025)

How the values were obtained:
Assay in all cases: log2 ratio of Biotin-Ahx-Ub-VS probe labelling (fragment/DMSO); higher = less target engagement (more negative = stronger competition), active = hit call of the paper (q ≤ 0.05, log2 ratio ≤ -1)
Conditions in all cases: compound concentration: 200 uM; treatment time: 3 h
USP19 = molecular target: T1, USP19 (UniProt O94966)
T1 sequence (whole entry): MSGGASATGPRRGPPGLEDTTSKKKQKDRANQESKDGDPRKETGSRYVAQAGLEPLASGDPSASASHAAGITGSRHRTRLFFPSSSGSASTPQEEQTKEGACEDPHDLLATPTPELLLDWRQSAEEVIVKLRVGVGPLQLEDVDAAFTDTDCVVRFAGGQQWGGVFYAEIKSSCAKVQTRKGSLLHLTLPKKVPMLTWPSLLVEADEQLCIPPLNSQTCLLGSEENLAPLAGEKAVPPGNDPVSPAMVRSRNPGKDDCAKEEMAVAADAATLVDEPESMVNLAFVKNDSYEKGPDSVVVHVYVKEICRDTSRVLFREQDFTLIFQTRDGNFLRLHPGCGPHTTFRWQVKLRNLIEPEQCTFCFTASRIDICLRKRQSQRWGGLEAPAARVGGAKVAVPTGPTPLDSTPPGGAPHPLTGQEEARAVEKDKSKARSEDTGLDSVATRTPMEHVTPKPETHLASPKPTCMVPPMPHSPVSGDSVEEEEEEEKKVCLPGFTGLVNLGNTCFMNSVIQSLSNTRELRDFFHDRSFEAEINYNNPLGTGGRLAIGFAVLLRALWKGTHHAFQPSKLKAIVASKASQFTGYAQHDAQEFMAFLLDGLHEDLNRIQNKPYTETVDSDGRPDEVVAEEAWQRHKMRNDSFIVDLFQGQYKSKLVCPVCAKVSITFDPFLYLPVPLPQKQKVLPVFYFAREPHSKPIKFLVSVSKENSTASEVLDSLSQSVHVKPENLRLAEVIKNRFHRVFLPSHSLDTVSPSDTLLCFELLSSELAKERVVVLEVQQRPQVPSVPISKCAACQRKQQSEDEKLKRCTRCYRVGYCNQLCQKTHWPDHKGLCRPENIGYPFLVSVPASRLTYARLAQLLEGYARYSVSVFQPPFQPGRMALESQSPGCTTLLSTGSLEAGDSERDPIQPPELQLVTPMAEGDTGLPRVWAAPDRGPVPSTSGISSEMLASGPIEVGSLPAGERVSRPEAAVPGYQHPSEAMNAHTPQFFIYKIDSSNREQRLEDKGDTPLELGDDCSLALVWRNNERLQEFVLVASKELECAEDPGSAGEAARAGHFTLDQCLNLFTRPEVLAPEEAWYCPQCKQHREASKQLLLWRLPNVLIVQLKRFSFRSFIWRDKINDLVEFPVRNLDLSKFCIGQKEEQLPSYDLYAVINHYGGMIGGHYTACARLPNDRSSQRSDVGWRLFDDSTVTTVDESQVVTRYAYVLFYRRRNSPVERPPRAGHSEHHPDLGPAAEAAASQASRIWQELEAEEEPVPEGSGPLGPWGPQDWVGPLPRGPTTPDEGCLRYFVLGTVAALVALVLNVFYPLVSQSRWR
Summary of the method: (§1)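 The table lists average log2 ratios of fragment over vehicle, from an unpaired t-test on global-median-normalised Spectronaut label-free quantities. Proteins with ≥2 unique peptides were used. Samples were HEK293T lysate (495 µg) treated in triplicate with fragment at 200 µM or vehicle for 3 h, then with Biotin-Ahx-Ub-VS (0.5 µM final) for 1 h, with labelled DUBs NeutrAvidin-enriched and run by diaPASEF LC-MS/MS.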

USP22 = molecular target: T2, USP22 (UniProt Q9UPT9)
T2 sequence (whole entry): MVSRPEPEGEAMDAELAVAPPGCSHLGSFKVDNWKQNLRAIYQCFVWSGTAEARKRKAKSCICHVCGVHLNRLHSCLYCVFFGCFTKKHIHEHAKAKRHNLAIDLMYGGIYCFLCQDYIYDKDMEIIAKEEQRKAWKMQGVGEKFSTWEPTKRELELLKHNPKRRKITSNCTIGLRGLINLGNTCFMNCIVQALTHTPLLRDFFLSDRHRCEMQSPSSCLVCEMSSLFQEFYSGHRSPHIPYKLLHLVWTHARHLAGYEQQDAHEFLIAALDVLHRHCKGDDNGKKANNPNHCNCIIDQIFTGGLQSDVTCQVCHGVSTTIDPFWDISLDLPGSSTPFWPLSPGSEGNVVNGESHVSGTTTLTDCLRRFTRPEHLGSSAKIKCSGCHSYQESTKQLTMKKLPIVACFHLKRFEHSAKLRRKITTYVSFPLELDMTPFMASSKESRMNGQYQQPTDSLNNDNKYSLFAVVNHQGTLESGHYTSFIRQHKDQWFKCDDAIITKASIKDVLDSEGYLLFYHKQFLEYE
Summary of the method: as §1

USP24 = USP24 (UniProt Q9UPU5)
Sequence of USP24 (Q9UPU5 whole entry): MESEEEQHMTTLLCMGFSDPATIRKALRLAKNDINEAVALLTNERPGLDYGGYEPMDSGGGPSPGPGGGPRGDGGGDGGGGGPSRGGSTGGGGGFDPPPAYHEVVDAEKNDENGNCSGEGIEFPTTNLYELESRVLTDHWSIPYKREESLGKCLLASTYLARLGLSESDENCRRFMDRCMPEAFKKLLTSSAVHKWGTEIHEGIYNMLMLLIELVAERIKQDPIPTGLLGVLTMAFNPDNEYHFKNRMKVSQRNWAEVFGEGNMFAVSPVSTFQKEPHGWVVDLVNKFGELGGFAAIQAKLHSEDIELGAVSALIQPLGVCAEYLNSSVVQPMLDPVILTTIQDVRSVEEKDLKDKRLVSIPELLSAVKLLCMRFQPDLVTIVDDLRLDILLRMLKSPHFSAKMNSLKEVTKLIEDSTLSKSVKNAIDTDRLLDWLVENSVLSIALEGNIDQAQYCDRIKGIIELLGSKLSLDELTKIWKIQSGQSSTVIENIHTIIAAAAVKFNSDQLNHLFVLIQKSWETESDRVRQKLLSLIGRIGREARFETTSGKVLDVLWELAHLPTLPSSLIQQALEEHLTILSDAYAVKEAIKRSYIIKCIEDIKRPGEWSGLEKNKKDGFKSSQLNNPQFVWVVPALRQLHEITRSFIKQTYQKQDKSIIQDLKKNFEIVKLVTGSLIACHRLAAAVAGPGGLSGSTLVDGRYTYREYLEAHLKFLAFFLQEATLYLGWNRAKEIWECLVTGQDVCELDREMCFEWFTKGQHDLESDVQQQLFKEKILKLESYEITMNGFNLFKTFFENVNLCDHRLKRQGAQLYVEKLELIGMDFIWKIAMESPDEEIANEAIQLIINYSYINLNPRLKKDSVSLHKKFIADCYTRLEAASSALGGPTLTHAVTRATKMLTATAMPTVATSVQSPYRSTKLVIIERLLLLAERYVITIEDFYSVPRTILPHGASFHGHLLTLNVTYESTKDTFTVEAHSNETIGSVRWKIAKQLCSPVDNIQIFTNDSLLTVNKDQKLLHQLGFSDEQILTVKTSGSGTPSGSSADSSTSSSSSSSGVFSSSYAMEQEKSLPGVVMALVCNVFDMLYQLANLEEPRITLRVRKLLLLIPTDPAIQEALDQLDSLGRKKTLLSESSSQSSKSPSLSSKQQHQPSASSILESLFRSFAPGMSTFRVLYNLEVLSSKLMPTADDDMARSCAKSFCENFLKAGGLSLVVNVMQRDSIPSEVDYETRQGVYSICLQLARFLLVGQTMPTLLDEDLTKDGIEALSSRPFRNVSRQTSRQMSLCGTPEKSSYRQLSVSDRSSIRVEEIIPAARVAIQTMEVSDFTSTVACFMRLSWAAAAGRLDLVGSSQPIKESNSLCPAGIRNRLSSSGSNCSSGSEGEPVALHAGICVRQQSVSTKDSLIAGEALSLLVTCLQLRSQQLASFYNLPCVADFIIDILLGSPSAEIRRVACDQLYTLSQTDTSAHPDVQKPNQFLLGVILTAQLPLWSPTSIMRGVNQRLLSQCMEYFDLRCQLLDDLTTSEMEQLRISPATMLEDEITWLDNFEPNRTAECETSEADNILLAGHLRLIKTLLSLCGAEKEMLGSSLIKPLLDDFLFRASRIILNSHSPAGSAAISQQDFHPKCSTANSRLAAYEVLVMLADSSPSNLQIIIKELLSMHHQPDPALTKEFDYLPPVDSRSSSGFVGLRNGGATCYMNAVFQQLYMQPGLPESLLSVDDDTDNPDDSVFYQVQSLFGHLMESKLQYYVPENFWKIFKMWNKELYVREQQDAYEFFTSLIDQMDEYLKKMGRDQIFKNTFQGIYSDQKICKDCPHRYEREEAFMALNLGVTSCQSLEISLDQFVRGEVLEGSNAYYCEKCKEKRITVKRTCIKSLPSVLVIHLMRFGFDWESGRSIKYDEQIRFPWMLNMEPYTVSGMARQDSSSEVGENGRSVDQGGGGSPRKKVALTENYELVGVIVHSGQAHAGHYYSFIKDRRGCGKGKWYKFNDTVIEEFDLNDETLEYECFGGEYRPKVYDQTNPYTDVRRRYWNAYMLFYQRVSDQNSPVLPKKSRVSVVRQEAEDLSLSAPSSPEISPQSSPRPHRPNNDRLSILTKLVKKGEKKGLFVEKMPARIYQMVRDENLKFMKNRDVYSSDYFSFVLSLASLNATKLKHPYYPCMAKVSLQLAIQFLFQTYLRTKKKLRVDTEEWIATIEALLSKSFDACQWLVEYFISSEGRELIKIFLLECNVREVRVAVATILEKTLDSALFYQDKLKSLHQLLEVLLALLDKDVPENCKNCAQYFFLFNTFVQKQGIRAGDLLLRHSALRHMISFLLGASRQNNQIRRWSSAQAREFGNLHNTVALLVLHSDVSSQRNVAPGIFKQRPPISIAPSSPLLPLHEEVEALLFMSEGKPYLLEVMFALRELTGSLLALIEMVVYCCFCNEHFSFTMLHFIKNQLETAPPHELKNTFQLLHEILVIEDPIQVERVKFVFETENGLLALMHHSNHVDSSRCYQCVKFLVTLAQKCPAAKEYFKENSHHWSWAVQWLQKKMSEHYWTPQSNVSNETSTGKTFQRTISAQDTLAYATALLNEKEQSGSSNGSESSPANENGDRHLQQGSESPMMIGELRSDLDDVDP
Summary of the method: as §1

USP25 = molecular target: T3, USP25 (UniProt Q9UHP3)
T3 sequence (whole entry): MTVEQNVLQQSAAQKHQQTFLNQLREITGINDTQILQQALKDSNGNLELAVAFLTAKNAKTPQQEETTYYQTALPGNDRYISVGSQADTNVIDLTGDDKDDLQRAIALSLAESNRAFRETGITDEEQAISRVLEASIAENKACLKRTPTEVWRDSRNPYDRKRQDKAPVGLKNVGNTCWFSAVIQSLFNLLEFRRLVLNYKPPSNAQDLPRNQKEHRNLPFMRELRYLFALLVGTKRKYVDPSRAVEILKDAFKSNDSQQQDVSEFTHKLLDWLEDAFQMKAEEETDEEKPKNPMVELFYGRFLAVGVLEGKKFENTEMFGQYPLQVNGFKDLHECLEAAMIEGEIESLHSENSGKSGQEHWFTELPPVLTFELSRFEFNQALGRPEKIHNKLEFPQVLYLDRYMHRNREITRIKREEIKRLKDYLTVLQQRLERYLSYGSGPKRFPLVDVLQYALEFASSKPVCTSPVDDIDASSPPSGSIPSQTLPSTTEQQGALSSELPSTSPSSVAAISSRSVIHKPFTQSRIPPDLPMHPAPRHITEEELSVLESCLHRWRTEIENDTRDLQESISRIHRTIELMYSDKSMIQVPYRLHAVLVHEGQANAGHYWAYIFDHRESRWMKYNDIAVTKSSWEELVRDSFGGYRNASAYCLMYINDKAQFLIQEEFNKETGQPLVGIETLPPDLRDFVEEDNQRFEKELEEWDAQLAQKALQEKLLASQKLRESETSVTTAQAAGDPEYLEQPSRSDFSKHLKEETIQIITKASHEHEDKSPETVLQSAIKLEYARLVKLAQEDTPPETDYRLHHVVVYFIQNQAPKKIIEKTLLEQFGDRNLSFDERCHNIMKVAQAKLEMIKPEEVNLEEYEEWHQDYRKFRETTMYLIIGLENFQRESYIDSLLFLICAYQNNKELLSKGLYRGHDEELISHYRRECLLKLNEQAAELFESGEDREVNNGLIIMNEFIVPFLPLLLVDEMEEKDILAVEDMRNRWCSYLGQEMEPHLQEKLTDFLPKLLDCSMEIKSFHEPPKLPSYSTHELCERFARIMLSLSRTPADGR
Summary of the method: as §1

USP28 = molecular target: T4, USP28 (UniProt Q96RU2)
T4 sequence (whole entry): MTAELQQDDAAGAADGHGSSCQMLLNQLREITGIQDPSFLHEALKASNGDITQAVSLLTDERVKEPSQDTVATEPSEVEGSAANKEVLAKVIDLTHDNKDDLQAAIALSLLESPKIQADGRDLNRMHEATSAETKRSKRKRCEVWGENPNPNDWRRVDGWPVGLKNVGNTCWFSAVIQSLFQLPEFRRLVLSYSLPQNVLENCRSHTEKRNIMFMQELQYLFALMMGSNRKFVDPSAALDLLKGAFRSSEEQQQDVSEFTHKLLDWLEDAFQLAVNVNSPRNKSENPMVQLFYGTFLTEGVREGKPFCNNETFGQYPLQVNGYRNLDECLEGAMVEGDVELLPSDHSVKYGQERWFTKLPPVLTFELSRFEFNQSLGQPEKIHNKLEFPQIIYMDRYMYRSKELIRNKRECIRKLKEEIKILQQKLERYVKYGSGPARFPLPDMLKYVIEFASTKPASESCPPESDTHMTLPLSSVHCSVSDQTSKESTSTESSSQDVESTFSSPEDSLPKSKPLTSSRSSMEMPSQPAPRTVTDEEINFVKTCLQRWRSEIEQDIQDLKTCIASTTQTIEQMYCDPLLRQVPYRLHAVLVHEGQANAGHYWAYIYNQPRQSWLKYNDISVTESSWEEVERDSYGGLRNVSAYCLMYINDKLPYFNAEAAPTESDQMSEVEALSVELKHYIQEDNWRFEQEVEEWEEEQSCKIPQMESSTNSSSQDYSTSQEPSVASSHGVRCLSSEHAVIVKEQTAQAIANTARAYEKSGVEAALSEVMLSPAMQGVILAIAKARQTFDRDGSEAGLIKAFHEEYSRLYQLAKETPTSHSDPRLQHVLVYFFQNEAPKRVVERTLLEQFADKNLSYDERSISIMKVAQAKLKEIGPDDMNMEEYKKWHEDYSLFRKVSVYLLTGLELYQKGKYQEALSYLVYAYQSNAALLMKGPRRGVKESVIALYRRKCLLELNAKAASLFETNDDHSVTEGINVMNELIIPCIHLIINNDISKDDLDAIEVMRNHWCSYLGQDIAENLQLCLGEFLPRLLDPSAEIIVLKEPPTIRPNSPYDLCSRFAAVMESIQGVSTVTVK
Summary of the method: as §1

Measured: log2 ratio of Biotin-Ahx-Ub-VS probe labelling

O=C(CCl)Nc1ccc(F)cc1F
inactive: USP19 -0.101 | USP22 -0.241 | USP24 -0.312 | USP25 -0.265 | USP28 -0.838
